The list is not random: actives were taken first. Their share in the collection is about 7.3%.
FLuc counter: firefly luciferase modulation, counter-screen for miR-21 project. P08659. purified FLuc, Km substrates, luminescence inhibition. 360,000 tested, 6.9% active. Potency, µM (titrated, usually from 57.5 µM), inactives show at the highest dose activity change, negative = inhibition, hits mostly inhibitors. AID 588342;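 further: plate controls were vehicle for no effect and reference inhibitor for full effect; nearly all actives have a fitted effect of over 55% in size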
Target sequence (P08659 whole entry, looked up): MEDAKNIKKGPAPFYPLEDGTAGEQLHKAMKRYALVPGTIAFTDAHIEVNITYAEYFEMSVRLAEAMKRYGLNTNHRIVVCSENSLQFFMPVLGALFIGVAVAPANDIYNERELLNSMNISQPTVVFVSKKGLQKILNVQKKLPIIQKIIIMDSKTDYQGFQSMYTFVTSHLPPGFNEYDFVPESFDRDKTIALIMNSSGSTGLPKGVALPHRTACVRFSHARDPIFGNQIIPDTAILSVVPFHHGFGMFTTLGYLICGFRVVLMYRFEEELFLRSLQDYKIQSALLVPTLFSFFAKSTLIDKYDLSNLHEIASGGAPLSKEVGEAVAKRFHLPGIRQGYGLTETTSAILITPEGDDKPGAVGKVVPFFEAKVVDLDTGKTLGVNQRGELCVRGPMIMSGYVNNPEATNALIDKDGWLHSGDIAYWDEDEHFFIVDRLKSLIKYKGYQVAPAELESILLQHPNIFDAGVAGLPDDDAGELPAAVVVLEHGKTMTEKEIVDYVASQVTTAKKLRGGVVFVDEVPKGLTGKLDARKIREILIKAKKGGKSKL
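Purified P. pyralis luciferase, 10 nM final, with Km-level 10 uM D-luciferin and 10 uM ATP in 50 mM Tris acetate pH 7.5, 10 mM Mg acetate, 0.01% Tween-20, 0.05% BSA; 6-point qHTS titration about 60 µM downward; luminescence read.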
NPC1 prom act: activates the NPC1 promoter; Potency, µM (series often up to 9.22 µM), without a hit: at the highest dose activation, actives largely listed as activators; 320,000 tested, 2.4% active; AID 485313; Huh7 NPC1 promoter luciferase reporter, 24 h; further: % of control where 0% means no effect; nearly all actives have a fitted effect of over 60% in size
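Stably transfected Huh7 (NPC1 promoter→luciferase), 1500 cells/well in Opti-MEM + 10% FBS, 2 h settle, then compound 24 h at 37 °C. Luminescence after 10 min with Amplite reagent.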
KinaseGlo FLuc: blocks Kinase-Glo luciferase, a counter-screen artifact; Q27757; Kinase-Glo luciferase, ATP luminescence, 8 min; Potency, µM (top dose mostly 38.3 µM), for inactives: at the highest dose activity change, negative = inhibition, actives largely listed as inhibitors; 200,000 tested, 0.28% active; AID 1379; further: on the % scale 0 is the no-effect control and ±100 the full control effect; nearly all actives have a fitted effect of over 60% in size
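Luminescence was the read-out, taken after 8-minute incubation at ambient temperature. Luciferase turned over luciferin with 10 uM ATP in imidazole pH 7.2 buffer containing KCl, MgCl2, Tween 20 and BSA.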
Rab9 prom act: activators of Rab9 promoter; Huh7 Rab9 promoter-luciferase reporter, luminescence, 24 h; Potency, µM (series often up to 9.22 µM), for the others: top-dose activation, negative = inhibition, hits mostly activators; 320,000 tested, 2.8% active; further: % of control where 0% means no effect; nearly all actives have a fitted effect of over 60% in size
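Rab9 promoter-driven luciferase in stably transfected Huh7 cells; 1500 cells/well rested 2 h, exposed to compound in DMSO for 24 h at 37 °C, 5% CO2. Luminescence read 10 min after adding luciferase reagent at ambient temperature.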
SMN2 splice up: enhancers of SMN2 splice variant expression | 210,000 tested, 2.8% active | Potency, µM (highest dose often 46.1 µM), inactives show top-dose activity change, positive = activation, hits mostly activators | HEK293 SMN2-luciferase splicing reporter, luminescence, 30-36 h; further: % of control where 0% means no effect; nearly all actives have a fitted effect of over 55% in size
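HEK293 cells carry an SMN2 minigene-luciferase reporter in which exon 7 inclusion puts luciferase in frame. Cells were seeded at 2000 cells/well, attached for 10-12 hours, then exposed to compounds for 30-36 hours at 37C before ONE-Glo luminescence.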
Starred values were filed as active, the others as inactive; [ ] = remark or other dose. The call rests on the fitted dose curve; in most records, active means well fitted curve in the direction sought with a large enough effect; inconclusive means small, poorly fitted or top-dose-only effect, or another doubt; inactive means no such curve, though single readings can be large; an effect the other way counts as inactive or inconclusive. Potency means the concentration at half of the fitted maximal effect.

For Oc1sc(C=Nc2ccc(F)cc2)c2ccccc12 the results were FLuc counter inconclusive, NPC1 prom act 3.2µM*, KinaseGlo FLuc -2%, Rab9 prom act 2.8µM* and SMN2 splice up 10µM*.
For CC(=O)c1ccc2noc(-c3ccccc3)c2c1 the results were FLuc counter inconclusive, NPC1 prom act -4%, KinaseGlo FLuc -3% and Rab9 prom act 0%.
Screening Cc1ccc(-n2ncc(C(=O)NCCCN3CCCCC3)c2C2CCN(C(=O)OC(C)(C)C)CC2)c(C)c1 returned FLuc counter 6%.
Cc1ccc(N(Cc2cccs2)C(=O)COc2ccccc2[N+](=O)[O-])cc1 was read as FLuc counter -14%.
For Cc1nc2cc(NC(=O)Nc3cccc([N+](=O)[O-])c3)ccc2n1C the results were FLuc counter 1.9µM*, NPC1 prom act 0.35µM* and Rab9 prom act 0.71µM*.
`CCOc1cccc2cc(-c3nc4ccc(C(=O)O)cc4[nH]3)c(=O)oc12` gave FLuc counter 0.38µM*, NPC1 prom act inconclusive and Rab9 prom act inconclusive.
For COc1ccccc1CNc1cc(C)nc2nc(-c3ccc(C)cc3)nn12 the results were FLuc counter 6µM*.
`O=C(NC1CC(=O)c2sccc21)c1ccc(Cl)cc1Cl` (centres undefined) gave FLuc counter 17µM*, NPC1 prom act inconclusive, KinaseGlo FLuc 1%, Rab9 prom act 2.8µM* and SMN2 splice up 5µM*.
COc1cc(-c2nnc(CSc3nnc(Nc4ccc(C(C)C)cc4)s3)o2)cc(OC)c1OC was read as FLuc counter 5.4µM*, NPC1 prom act 5%, KinaseGlo FLuc -1%, Rab9 prom act 15% and SMN2 splice up inconclusive.
`NCc1cccc(CNc2ccc([N+](=O)[O-])cc2C(N)=O)c1` gave FLuc counter -2%, NPC1 prom act inconclusive and Rab9 prom act 3.2µM*.
Screening COc1ccccc1C(=O)N/N=C/c1ccc(Cl)s1 returned FLuc counter 19µM*, NPC1 prom act 10%, KinaseGlo FLuc -1%, Rab9 prom act 17% and SMN2 splice up inconclusive.
For CCc1ccc(NC(=O)c2cc3c([nH]c2=O)CC(C)(C)CC3=O)cc1 the results were FLuc counter -8% and SMN2 splice up 7%.
For O=C1/C(=C/c2ccco2)CCc2ccccc21 the results were FLuc counter 2.1µM*, NPC1 prom act 4µM*, KinaseGlo FLuc inconclusive, Rab9 prom act inconclusive and SMN2 splice up inconclusive.
CC(C)COc1ccc(-c2nnc(-c3ccncc3)o2)cc1 was read as FLuc counter 3.4µM*, NPC1 prom act 1.1µM*, KinaseGlo FLuc -4%, Rab9 prom act 0.63µM* and SMN2 splice up 19%.
N#CCCn1c(=O)c(-c2cccs2)nc2cnc(N3CCNCC3)nc21 was read as KinaseGlo FLuc -2% and SMN2 splice up -27%.
`CC(C)NC(=O)N1CCCN(c2nc3ccc(Cl)cc3s2)CC1` gave FLuc counter inconclusive, NPC1 prom act -4% and Rab9 prom act -9%.
Screening COc1ccc(N2CCN(C(=O)Cn3nc(Cc4cccnc4)c4ccccc4c3=O)CC2)cc1 returned FLuc counter -6% and SMN2 splice up 10%.
For Cc1cc(C)c2c(N)c(C(=O)Nc3cccc(C)c3C)sc2n1 the results were FLuc counter 0%, NPC1 prom act -6% and Rab9 prom act -3%.
`COc1ccc(CCNC(=O)C(C)n2c(=O)cc(C(F)(F)F)c3c(C)nn(C)c32)cc1OC` (centres undefined) gave FLuc counter -2%.
`CCn1cc(C(=O)N2CCN(c3ccc(F)cc3)CC2)c(=O)c2cc(S(=O)(=O)N3CCOCC3)ccc21` gave FLuc counter 3% and SMN2 splice up -12%.
`Cc1ccc(C(=O)Cn2nnc3ccccc32)cc1C` gave FLuc counter 4.8µM*, NPC1 prom act 1.4µM*, KinaseGlo FLuc 0%, Rab9 prom act 0.79µM* and SMN2 splice up inconclusive.

Source: PubChem
